In PubChem BioAssay (EPA / NIEHS):
Active and inactive are the calls of the source. Rule for the calls: active = hit-call score of the fitted dose curve at least 0.9, where 1 is the maximum; inactive = score below 0.9.

Assay: CEETOX_H295R_ESTRADIOL: CeeTox H295R High-throughput Steroidogenesis Assay for Estradiol (AID 2283440);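 note: estradiol secreted into medium quantified by LC-MS/MS after dansyl derivatisation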
Details: actives raise or lower the signal
Procedure: CEETOX_H295R is a cell-based, multiplexed-readout assay that uses H295R, a human adrenal gland cell line, with measurements taken at 48 hours after chemical dosing in a 96-well plate.CEETOX_H295R_ESTRADIOL is one of 23 assay component(s) measured or calculated from the CEETOX_H295R assay. It is designed to make measurements of hormone induction, a form of inducible reporter, as detected with absorbance signals by HPLC-MS-MS technology.Data from the assay component CEETOX_H295R_ESTRADIOL was analyzed into 1 assay endpoint. This assay endpoint, CEETOX_H295R_ESTRADIOL, was analyzed with bidirectional fitting relative to DMSO as the negative control and baseline of activity. […] To generalize the intended target to other relatable targets, this assay endpoint is annotated to the steroid hormone intended target family, where the subfamily is estrogens.
Cell culture and media preparation procedures were conducted in accordance with OECD Test No. 456 guidelines, with minor modifications. H295R cells (ATCC CRL-2128) were expanded for 5 passages and frozen in batches in liquid nitrogen. Prior to the steroidogenesis assay, H295R cells were thawed and passed at least 4 times. The maximum passage was 10. Cells were maintained in a 1:1 mixture of DMEM/F12 supplemented with 5ml/L ITS+ Premix (BD Bioscience) and 12.5 ml/L Nu-Serum (BD Bioscience). After seeding cells into 96-well plates at 50-60% confluency, cells were allowed to adhere overnight. Prior to chemical testing, culture medium was replaced with 175 uL medium containing 10 uM forskolin to stimulate steroidogenesis for 48 hours. Following prestimulation, forskolin medium was replaced with medium containing test chemical solubilized in DMSO (ensuring a final concentration of 0.1% DMSO). Test chemicals were incubated for 48 hours, then the medium was removed and split into 2 vials containing approximately 75uL each, and stored at -80 C prior to hormone analysis. For steroid quantification, media samples were shipped to OpAns, LLC (Durham, NC) on dry ice, and samples were thawed to room temperature prior to liquid-liquid extraction. Steroid hormones were extracted from media samples using methyl tertbutyl ether (MTBE). An extra derivatization with dansyl chloride was included for estrogen (estrone and estradiol) detection only. Steroid hormones were separated by HPLC, eluted using a reverse phase C18 gradient with electrospray positive ionization, followed by quantification by tandem mass spectrometry (MS/MS). Data were acquired on a MassHunter Workstation Acquisition version B03.01 (Agilent Technologies, Inc.) and processed using MassHunter Quantitative Analysis for QQQ. Accuracy was determined for each hormone analyte from 3 standards to determine upper and lower limits of quantification (ULOQ and LLOQ, respectively) using a 7-point standard curve. Precision and accuracy of the extraction and quantification methods were calculated as the percent relative standard deviation (%RSD) of the spiked standards and percent spiked standard recovered, respectively. […] Test medium was removed following chemical exposure, and cell viability was evaluated in the same wells by MTT. MTT procedures were as follows: after removal of test medium, 500 uL of 0.5 mg/ml of 3-[4,5-dimethylthiazol-2-y]2,5-diphenyltetrazoliumbromide solution was added to the cells. Following a 4-hour incubation at 37 C and 5% CO2 to allow formazan-crystal formation, the MTT solution was removed and blue formazan salt crystals were solubilized using 500uL anhydrous isopropanol with shaking for 20 minutes. Absorbance was read at 570 and 650nm using a Packard Fusion microplate reader. Background correction of absorbance units was used to determine percent change relative to controls. […] When a test chemical reduced cell viability to 20% - 70%, the test chemical was diluted 10-fold and re-evaluated, but if cell viability was <20%, then the test chemical was diluted 100-fold and re-evaluated. […]

Compound	outcome	AC50
CC(=O)c1ccc2ccccc2c1	inactive	–
CCCc1ccc(O)cc1	inactive	–
CC(=O)C1=C(C)[C@@H]2C[C@@]3(C1)[C@H](C)CC[C@H]3C2(C)C	inactive	–
COc1ccc2[nH]cc(CCNC(C)=O)c2c1	inactive	–
c1ccc(OCCOc2ccccc2)cc1	inactive	–
O=C(OCc1ccccc1)c1ccccc1O	inactive	–
CCCCCCCCCCCCN1CCOCC1	inactive	–
CCCCCC(=O)O[C@]1(C(C)=O)CC[C@H]2[C@@H]3CCC4=CC(=O)CC[C@]4(C)[C@H]3CC[C@@]21C	–	13.4 µM (active)
OCC=Cc1ccccc1	inactive	–
OCCCO	inactive	–
